This passage reports outcome and AC50 results from PubChem BioAssay (EPA / NIEHS).

Results filed as inconclusive are left out. Calls of active or inactive are those of the source. How the source made its calls: active means hit-call score of the fitted dose curve at least 0.9, where 1 is the maximum; inconclusive means response in the unintended direction; inactive means score below 0.9.

Chain of Estrogen receptor (Homo sapiens) (P03372 whole entry, looked up, the tested form may be a part): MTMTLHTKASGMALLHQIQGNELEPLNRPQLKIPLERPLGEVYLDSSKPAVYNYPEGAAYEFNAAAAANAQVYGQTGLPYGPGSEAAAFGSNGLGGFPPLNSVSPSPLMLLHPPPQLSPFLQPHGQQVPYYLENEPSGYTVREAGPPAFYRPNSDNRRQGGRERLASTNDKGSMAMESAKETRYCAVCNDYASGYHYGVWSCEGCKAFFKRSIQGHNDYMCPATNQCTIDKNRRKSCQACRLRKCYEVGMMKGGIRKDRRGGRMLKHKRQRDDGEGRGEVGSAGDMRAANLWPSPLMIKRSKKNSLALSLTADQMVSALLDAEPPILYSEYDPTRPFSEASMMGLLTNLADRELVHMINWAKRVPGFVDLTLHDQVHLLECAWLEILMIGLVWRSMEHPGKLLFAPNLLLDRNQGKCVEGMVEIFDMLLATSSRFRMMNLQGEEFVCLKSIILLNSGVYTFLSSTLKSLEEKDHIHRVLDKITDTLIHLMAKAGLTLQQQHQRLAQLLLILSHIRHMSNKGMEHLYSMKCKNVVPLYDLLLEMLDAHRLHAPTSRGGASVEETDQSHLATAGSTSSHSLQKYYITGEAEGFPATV

For this assay, the target named is Estrogen receptor (Homo sapiens) (UniProt P03372). Kind of assay: ATG_hERa_XSP1: Attagene TRANS-FACTORIAL Multi-Species (XSP1) HepG2 Assay for human Estrogen Receptor (ESR1) (AID 2283780). Put shortly:
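HepG2 cells transiently transfected with GAL4-UAS reporter units and chimeric NR-Gal4 constructs; 24 h after dosing, reporter mRNA quantified by RT-PCR and capillary electrophoresis. Medium contained 3 nM 6-alpha-fluorotestosterone; activity fitted as gain-of-signal versus DMSO.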
With `COP(=O)(OC)O/C(=C\Cl)c1cc(Cl)c(Cl)cc1Cl`, the call was inactive. Usually AC50 stands for the concentration giving half of the maximal activity seen. With `CC1(C)CCC(Cc2ccc(Cl)cc2)C1(O)Cn1cncn1` (stereo not drawn), the AC50 was 5.17 µM (active). Still for that read-out and setting: the same measure for `CC(C)(C)c1cc(O)ccc1O`: 8.75 µM (active).
